From PubChem BioAssay AID778 (Sanford-Burnham Center for Chemical Genomics, 2007)
About 20,000 (21%) of roughly 96,000 compounds were called active. The list is a sample of the results. A number with no mark means an inactive call.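 Rule for the calls: active = CYP2C19 inhibition above a set limit at 5 µM in the primary screen (cut at about 50% in these data); inactive = the rest.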 Non-standard residues stand in square brackets, D forms with d. Residues, ends and D or L forms follow the SMILES beside them. ξ: configuration not given here. ξV = CC(C)C(N)C(=O)O

Molecular target: Cytochrome P450 2C19 (Homo sapiens) (UniProt P33261)
Assay: blockers of cytochrome P450 2C19 activity – biochemical, luminescence, ADME assay, primary screen (AID 778);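 note: plate controls were negative control wells for no effect and 2.5 mM tranylcypromine positive control for full effect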
Settings: CYP2C19 Supersomes, luciferin-H EGE luminescence, 30 min; at 5 µM; stronger effect = higher value

Cytochrome P450 2C19 (Homo sapiens), sequence (P33261 whole entry, looked up): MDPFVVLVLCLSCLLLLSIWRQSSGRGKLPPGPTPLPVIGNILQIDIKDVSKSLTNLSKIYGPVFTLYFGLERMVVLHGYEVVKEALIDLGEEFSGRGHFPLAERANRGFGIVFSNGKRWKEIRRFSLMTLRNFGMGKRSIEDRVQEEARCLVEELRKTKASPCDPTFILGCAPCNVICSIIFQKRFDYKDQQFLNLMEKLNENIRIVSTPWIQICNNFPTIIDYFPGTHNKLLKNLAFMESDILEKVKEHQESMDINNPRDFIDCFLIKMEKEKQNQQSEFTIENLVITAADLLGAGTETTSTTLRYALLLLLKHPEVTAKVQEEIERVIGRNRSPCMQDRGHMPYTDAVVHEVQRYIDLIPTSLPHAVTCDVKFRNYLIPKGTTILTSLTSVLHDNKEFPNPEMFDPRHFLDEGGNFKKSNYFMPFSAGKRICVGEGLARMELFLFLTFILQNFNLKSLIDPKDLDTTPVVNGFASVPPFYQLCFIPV

Q: Which inhibition does the source give for `O=C(Nc1ccc2c(c1)nc1n2CCCCC1)c1cc(S(=O)(=O)N2CCOCC2)ccc1Cl` here?
A: 25.7%

Q: Which inhibition does the source give for `COC(=O)c1ccc(NC(=O)CSc2nnc(CNc3ccc(OC)cc3)n2C)cc1` here?
A: 29.7%

Q: For `N#Cc1cc([N+](=O)[O-])ccc1Oc1cccc(/C=N/NC(=O)c2ccc(Cl)cc2)c1`, which inhibition is on record?
A: 41.8%

Q: `O=C(Nc1ccccc1[N+](=O)[O-])C1C(c2ccccc2)=C1c1ccccc1` was tested. Which inhibition did it give?
A: 18.5%

Q: Which inhibition does the source give for `COC(=O)c1[nH]c2ccccc2c1NS(=O)(=O)c1ccc(OC)cc1OC` here?
A: 89.7% (active)

Q: For `COc1ccc(S(=O)(=O)N2CCOCC2)cc1C(=O)Nc1nc2ccccc2s1`, which inhibition is on record?
A: 0.4%

Q: With `CCCc1nnc(NC(=O)c2cc(OC)cc(OC)c2)s1` as the molecule, how does the inhibition read?
A: 32.5%

Q: For `CS(=O)(=O)N(CC(=O)Nc1ccc(Cl)c(Cl)c1)C1CCCCC1`, which inhibition is on record?
A: 60.7% (active)

Q: Which inhibition does the source give for `COc1ccc(CCNS(=O)(=O)c2ccc(C(=O)NCc3ccco3)cc2)cc1OC` here?
A: 56.7% (active)

Q: Which inhibition does the source give for `Cc1ccc(CCn2c3c(c4ccccc42)CN(C)CC3)cn1` here?
A: 7.8%

Q: `CC(C)NC(=O)CCCn1c(=S)[nH]c2cc3c(cc2c1=O)OCO3` was tested. Which inhibition did it give?
A: -9.6%

Q: `COc1ccc(C(=O)c2oc3ccc(Br)cc3c2NC(C)=O)cc1` was tested. Which inhibition did it give?
A: -4%

Q: With `O=C(O)COc1nsnc1N1CCOCC1` as the molecule, how does the inhibition read?
A: -5.8%

Q: With `CCCCN(CCCC)C(=O)CCS(=O)(=O)c1ccc2c(c1)n(C)c(=O)c(=O)n2C` as the molecule, how does the inhibition read?
A: 3.1%

Q: How did the inhibition turn out when `Cc1ccnc(N2CCC(C(=O)NC3CCCCCC3)CC2)n1` was run?
A: 94.4% (active)

Q: With `CC(=O)c1sc2nc(SCC(=O)N3CCCCC3)[nH]c(=O)c2c1C` as the molecule, how does the inhibition read?
A: 15.5%

Q: How did the inhibition turn out when `CC(C)c1ccc(NC(=O)CCN2C(=O)c3ccc([N+](=O)[O-])cc3C2=O)cc1` was run?
A: 8.5%

Q: For `c1ccc(COc2ccccc2CNCc2cccnc2)cc1`, which inhibition is on record?
A: 59.4% (active)

Q: `CC(CN1CCOCC1)c1ccccc1` (stereo not drawn) was tested. Which inhibition did it give?
A: 26.4%

Q: With `COCc1cc(C)nc2sc3c(=O)n(-c4cccc5ccccc45)nnc3c12` as the molecule, how does the inhibition read?
A: 24.5%

Q: How did the inhibition turn out when `CCOC(=O)c1sc(NC(=O)CSc2ncccn2)c(C#N)c1C` was run?
A: 6.5%

Q: With `COCc1[nH]nc2c1C(C1C=CCCC1)C(C#N)=C(N)O2` (stereo not drawn) as the molecule, how does the inhibition read?
A: 17.2%

Q: For `c1nc(COc2nsnc2N2CCOCC2)cs1`, which inhibition is on record?
A: 53.5% (active)

Q: With `COc1ccc(-n2cnc3cc(NCc4ccco4)ccc32)cc1` as the molecule, how does the inhibition read?
A: 42.6%

Q: For `O=C(CN1CCN(C2CCCCC2)CC1)Nc1ccccc1N1CCCCC1`, which inhibition is on record?
A: 1.2%

Q: Which inhibition does the source give for `CCC(=O)NC(Nc1nc2ccc(C)cc2s1)(C(=O)OC)C(F)(F)F` (stereo not drawn) here?
A: 85.5% (active)

Q: `Cc1nc2nc(CSc3nc4ccccc4s3)cc(=O)n2[nH]1` was tested. Which inhibition did it give?
A: -9.6%

Q: How did the inhibition turn out when `CCn1c(SCCC(C)C)nnc1-c1c[nH]c2ccccc12` was run?
A: 88.7% (active)

Q: `O=C1c2ccccc2C2=Nc3ccccc3SC(c3ccccc3F)C12` (stereo not drawn) was tested. Which inhibition did it give?
A: 8%

Q: How did the inhibition turn out when `O=C(COc1ncnc2c(Cl)cc(Cl)cc12)N1CCN(S(=O)(=O)c2ccccc2)CC1` was run?
A: -6.9%

Q: Which inhibition does the source give for `COc1ccc(CCNC(=O)c2cc(-c3ccc4c(c3)OCO4)on2)cc1OC` here?
A: -2.7%

Q: For `Cc1ccc(C(=O)NCC(=O)O)cc1S(=O)(=O)N1CCCCC1`, which inhibition is on record?
A: -12.8%

Q: How did the inhibition turn out when `Cn1c(SCC(=O)Nc2cccc(NC(=O)c3cccs3)c2)nnc1-c1ccncc1` was run?
A: 54% (active)

Q: How did the inhibition turn out when `COc1ccc(C)cc1NC(=O)c1[nH]c(C)c(C(C)=O)c1C` was run?
A: 51.5% (active)

Q: How did the inhibition turn out when `Fc1ccc(Cn2nnnc2C(c2cccs2)N2CCCCCC2)cc1` (stereo not drawn) was run?
A: 96% (active)

Q: Which inhibition does the source give for `CCOC(=O)c1c(C)oc2ccc(OCC(=O)N(CC)CC)cc12` here?
A: 47.5%

Q: For `O=C(CNC(=O)c1ccc(Cl)cc1Cl)NCC(=O)Nc1ccccc1N1CCOCC1`, which inhibition is on record?
A: 20.6%

Q: With `CCOC(=O)c1c(-c2cccc(C)c2)csc1NC(=O)c1c(-c2ccccc2)noc1C` as the molecule, how does the inhibition read?
A: 37.7%

Q: For `COc1ccc2[nH]c(=O)c(CNc3ccc(C)c(C)c3)cc2c1`, which inhibition is on record?
A: 24%

Q: With `COc1ccc(N2CCN(C(c3cc4ccc(C)cc4[nH]c3=O)c3nnnn3C3CCCC3)CC2)cc1` (stereo not drawn) as the molecule, how does the inhibition read?
A: 54.4% (active)

Q: `Cc1ccc(-c2nc(CS(=O)CC(=O)NC3CCCC3)c(C)o2)cc1` (stereo not drawn) was tested. Which inhibition did it give?
A: 32.1%

Q: How did the inhibition turn out when `CCOC(=O)CSc1nncc2ccc(OC)c(OC)c12` was run?
A: 11.3%

Q: For `Cc1ccc(S(=O)(=O)N2CCC(C(=O)NCC3CCCO3)CC2)cc1` (stereo not drawn), which inhibition is on record?
A: 6.5%

Q: `CC(=O)Nc1ccc(NC(=O)CSCc2cnn(-c3ccccc3)c2-n2cccc2)cc1` was tested. Which inhibition did it give?
A: 92.4% (active)

Q: Which inhibition does the source give for `CCCOn1c(-n2nc(C)cc2C)nc2ccccc2c1=O` here?
A: 47.2%

Q: Which inhibition does the source give for `COc1ccc(C(C)=O)cc1CN1C(=O)NC2(CCCCC2C)C1=O` (stereo not drawn) here?
A: 33.8%

Q: For `Cc1c(C(=O)Nc2ccccc2Cl)oc2ccc(S(=O)(=O)N3CCC4(CC3)OCCO4)cc12`, which inhibition is on record?
A: 7.5%

Q: For `Cc1ccsc1-c1nc(CSCC(=O)NCCN2CCCC2)c(C)o1`, which inhibition is on record?
A: 1.6%

Q: `CC(=O)NS(=O)(=O)c1ccc(NC(=O)/C=C/c2ccccc2Cl)cc1` was tested. Which inhibition did it give?
A: 4%

Q: For `COc1cccc(Oc2ccc(N)cc2)c1`, which inhibition is on record?
A: 64.1% (active)

Q: How did the inhibition turn out when `CCOC(=O)N1CCC(NC(=O)CN2C(=O)COc3ccc(C(C)(C)C)cc32)CC1` was run?
A: 10.8%

Q: How did the inhibition turn out when `Cc1nn(C)c(Oc2ccc(Cl)cc2)c1C=O` was run?
A: 27.7%

Q: For `CC(=O)NC(C(=O)NCC(N)=O)C(C)C` (stereo not drawn) (Ac-[ξV]-Gly-NH2), which inhibition is on record?
A: -4%

Q: For `Cc1nc2c(-c3ccccc3)c(C)[nH]n2c(=O)c1Cl`, which inhibition is on record?
A: -1%

Q: Which inhibition does the source give for `Cc1ccc(-c2csc(NC(=O)c3cccs3)n2)cc1` here?
A: -2.3%

Q: How did the inhibition turn out when `Cc1cccc(N2CCN(C(=O)CN(C)S(=O)(=O)c3ccc4c(c3)CCC(=O)N4)CC2)c1C` was run?
A: 6.3%

Q: For `Cc1ccccc1C(OCC(O)CN1CCCCC1CCO)c1ccccc1` (stereo not drawn), which inhibition is on record?
A: 18%

Q: Which inhibition does the source give for `Cc1ccc(-c2nc(CS(=O)CC(=O)N3CCN(c4ncccn4)CC3)c(C)o2)cc1` (stereo not drawn) here?
A: 24.1%

Q: For `CCCN1CCN(C(=O)Cn2ncc3ccccc32)CC1`, which inhibition is on record?
A: 12.6%

Q: `COc1ccc(S(=O)(=O)N2CCCC(C(=O)Nc3ccc(NC(=O)c4ccccn4)cc3)C2)cc1` (stereo not drawn) was tested. Which inhibition did it give?
A: 20.8%

Q: With `Cc1nc2ccc(S(=O)(=O)NCC(=O)O)cc2s1` as the molecule, how does the inhibition read?
A: -10.3%

Q: With `Cc1ccnc(N2C(=O)c3ccccc3C2Nc2ccc3c(c2)OCCO3)c1` (stereo not drawn) as the molecule, how does the inhibition read?
A: 93.2% (active)

Q: For `CN1CCN(S(=O)(=O)c2ccc3[nH]cc(C(=O)O)c(=O)c3c2)CC1`, which inhibition is on record?
A: 3.6%

Q: `CC(C)NC(=O)CSc1ccccc1C(=O)NCc1ccc2c(c1)OCO2` was tested. Which inhibition did it give?
A: 33.8%

Q: With `O=C(CSCc1cccs1)N1CCCC1` as the molecule, how does the inhibition read?
A: 16.5%

Q: Which inhibition does the source give for `COc1cccc(C(=O)c2cc3ccc(O)cc3oc2=O)c1` here?
A: 83.3% (active)

Q: `CCC(=O)c1ccc(OCC(O)CN2C(=O)NC(C)(C)C2=O)cc1` (stereo not drawn) was tested. Which inhibition did it give?
A: 31.7%

Q: With `COc1cccc(-c2cc3nc4c(c(N5CCC6(CC5)OCCO6)n3n2)CCCC4)c1` as the molecule, how does the inhibition read?
A: 24.8%

Q: Which inhibition does the source give for `Cc1nc(NC(=O)CN(C)S(=O)(=O)c2ccc(Cl)cc2)sc1C` here?
A: 62.6% (active)

Q: Which inhibition does the source give for `O=c1[nH]c(CSc2ncc(-c3ccc(F)cc3)n2Cc2ccco2)nc2ccccc12` here?
A: 32%

Q: `CCC(=O)c1cc2c(cc1NC(=O)c1cccs1)OCCO2` was tested. Which inhibition did it give?
A: -6.1%

Q: With `COc1cc(/C=N\NC(=O)C2C(=O)NCC2c2ccccc2)cc(OC)c1O` (stereo not drawn) as the molecule, how does the inhibition read?
A: -8.6%

Q: Which inhibition does the source give for `COCCn1c(C)cc(C2=NNC(=Nc3ccc(F)cc3)SC2)c1C` here?
A: 20.2%

Q: With `O=C1CN(c2nc(-c3ccccc3)c3cc(Br)ccc3n2)c2ccccc2N1` as the molecule, how does the inhibition read?
A: -14.1%

Q: With `O=C(O)c1ccccc1-c1ccccc1C(=O)Nc1cccc2ccccc12` as the molecule, how does the inhibition read?
A: 0.9%

Q: `CC(C)c1ccc(NC(=O)NC2CCCCC2)cc1` was tested. Which inhibition did it give?
A: -15.2%

Q: How did the inhibition turn out when `CCOC(=O)c1sc(=S)n(-c2cccc(OC)c2)c1N` was run?
A: 31.5%

Q: `O=S(=O)(O)c1nc2ccccc2n1Cc1ccc(Cl)cc1` was tested. Which inhibition did it give?
A: 2.7%

Q: `COc1ccc(CC(=O)c2ccc(O)cc2O)cc1OC` was tested. Which inhibition did it give?
A: 88% (active)

Q: Which inhibition does the source give for `CN(C(=O)CC(NC(=O)c1ccccc1)(c1ccccc1)c1ccccc1)c1ccccc1` here?
A: 36.4%

Q: Which inhibition does the source give for `COc1ccc(-c2cc(C(=O)NCc3ccco3)no2)cc1OC` here?
A: -19.3%

Q: Which inhibition does the source give for `Cc1cc(C)n(-c2cc(Oc3ccccc3)ncn2)n1` here?
A: 15.9%

Q: Which inhibition does the source give for `O=C(CNC(=O)OCc1ccccc1)Oc1cc2oc(=O)cc(-c3ccccc3)c2cc1Cl` here?
A: 27.8%

Q: Which inhibition does the source give for `CCn1cc(C(=O)N/N=C(/C)c2ccc(F)cc2)c(=O)c2cc(F)c(N3CCCC3)cc21` here?
A: 39.5%

Q: With `O=S(=O)(/C=C/c1ccccc1)NCCc1ccccn1` as the molecule, how does the inhibition read?
A: 53.8% (active)

Q: `COc1ccc(-c2cc(C(F)(F)F)nc(S(C)(=O)=O)n2)cc1OC` was tested. Which inhibition did it give?
A: 12.6%

Q: How did the inhibition turn out when `C=CCC(NCc1ccco1)c1ccc(OC)cc1` (stereo not drawn) was run?
A: -0.2%

Q: `COn1c(=O)c(=O)n(OC)c2ccccc21` was tested. Which inhibition did it give?
A: -6.8%

Q: `CN=C1SC(C(=O)O)CC(=O)N1C` (stereo not drawn) was tested. Which inhibition did it give?
A: -3.4%

Q: Which inhibition does the source give for `NC(=O)CSc1oc(-c2cccs2)nc1S(=O)(=O)c1ccccc1` here?
A: 79.2% (active)

Q: Which inhibition does the source give for `COc1cc(NS(=O)(=O)c2ccc(N=Cc3c(C)[nH]n(-c4ccccc4)c3=O)cc2)nc(OC)n1` here?
A: -18%

Q: How did the inhibition turn out when `Cc1cccc(NC(=O)CSc2nc3c(c(=O)[nH]2)CCCC3)c1C` was run?
A: 17.6%

Q: For `CCCC(C(=O)N1CCOCC1)N1C(=O)C2C3C=CC(C3)C2C1=O` (stereo not drawn), which inhibition is on record?
A: -3.8%

Q: With `COC(=O)c1sc(NC(=O)c2csc3c2CCCC3)nc1C` as the molecule, how does the inhibition read?
A: -10.6%

Q: With `O=C(COC(=O)c1ccc(Oc2ccccc2)cc1)Nc1nnc(-c2ccccc2)o1` as the molecule, how does the inhibition read?
A: 34.2%

Q: `COc1ccc(NCc2nnc(SCc3ccccc3)n2-c2ccc(OC)cc2)cc1` was tested. Which inhibition did it give?
A: 85.8% (active)

Q: Which inhibition does the source give for `Cc1nnc(SCC(=O)N2CCc3ccccc3C2)s1` here?
A: 42.5%

Q: Which inhibition does the source give for `CCOC(=O)C1=C(CSc2nccn2C)NC(=O)NC1c1ccc(OC)cc1` (stereo not drawn) here?
A: 31.3%
